A selection: hits, their analogues and other compounds. The true share with any hit is near 5.4%.
CtBP-E1A blk: inhibitors of CtBP/E1A interaction; activity change, % (concentration not given with the values); AlphaScreen GST-E1A/His-CtBP binding, 1536-well; stronger effect = lower value; 340,000 compounds, 0.49% hits; in the data active means activity change below about -65%; inconclusive means mostly about -30% to -63%; further: on the % scale 0 is the no-effect control and ±100 the full control effect
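AlphaScreen with 125 nM GST-E1A and 125 nM His-CtBP (5X stocks) in Tris pH 8.0, 300 mM NaCl, BSA, Tween 20, TCEP. Compounds preincubated 2 h at 37 deg C, then glutathione donor/nickel acceptor beads added for 1 h at 37 deg C in dark.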
Gal4-VP16 FLuc: Gal4-VP16 reporter inhibition counter-screen; Drosophila S2 Gal4-VP16 UAS-luciferase, luminescence, 20 h; Potency, µM (doses to about 53.6 µM), without a hit: at the highest dose activity, negative = inhibition, hits mostly inhibitors; 310,000 compounds, 3.5% hits;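 further: Gal4-VP16 expression switched on by copper sulfate through the metallothionein promoter; potency means the concentration at half of the fitted maximal effect; on the % scale 0 is the no-effect control and ±100 the full control effect; nearly all actives have a fitted effect of over 50% in size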
p53 reactivation: restores transcriptional activity of mutant p53; H1299 p53-A138V BP100-luciferase reporter, luminescence, 24 h; Potency, µM (top dose mostly 92.2 µM), without a hit: top-dose activity change, positive = activation, hits mostly activators; 320,000 compounds, 0.063% hits; AID 504706; further: potency means the concentration at half of the fitted maximal effect; % of control where 0% means no effect; nearly all actives have a fitted effect of over 45% in size
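H1299 (p53-null), stable ts p53-A138V + BP100-Luc; 1000 cells/well, Opti-MEM/10% FBS; cpd 4 pt, 1:5; 24 h, 37 deg C, 5% CO2; detection reagent 10 min RT; luminescence.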
RORgamma inh: blocks mouse ROR gamma transcriptional activity | P51450 | Drosophila S2 Gal4-RORgamma UAS-luciferase reporter, 20 h | Potency, µM (doses to about 53.6 µM), without a hit: at the top dose activity change, negative = inhibition, actives largely listed as inhibitors | 310,000 compounds, 5.4% hits; further: potency means the concentration at half of the fitted maximal effect; on the % scale 0 is the no-effect control and ±100 the full control effect; nearly all actives have a fitted effect of over 60% in size
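Drosophila S2 cells stably expressing Gal4-DBD/mouse RORγ fusion under metallothionein promoter plus UAS-luciferase; compound 1 h, then 700 uM CuSO4 induction for 20 h at ambient temperature; inhibition read as reduced luminescence.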
Six1-Eya2 inh: inhibitors of human Six1/Eya2 interaction; Q15475+O00167; AlphaScreen GST-Six1/His-Eya2 binding, biochemical; stronger effect = lower value; activity change, % (no concentration beside the values); 360,000 compounds, 0.56% hits; AID 651725; in the data active means activity change below about -65%; inconclusive means mostly about -30% to -63%; further: on the % scale 0 is the no-effect control and ±100 the full control effect
Target sequence (O00167 whole entry, looked up): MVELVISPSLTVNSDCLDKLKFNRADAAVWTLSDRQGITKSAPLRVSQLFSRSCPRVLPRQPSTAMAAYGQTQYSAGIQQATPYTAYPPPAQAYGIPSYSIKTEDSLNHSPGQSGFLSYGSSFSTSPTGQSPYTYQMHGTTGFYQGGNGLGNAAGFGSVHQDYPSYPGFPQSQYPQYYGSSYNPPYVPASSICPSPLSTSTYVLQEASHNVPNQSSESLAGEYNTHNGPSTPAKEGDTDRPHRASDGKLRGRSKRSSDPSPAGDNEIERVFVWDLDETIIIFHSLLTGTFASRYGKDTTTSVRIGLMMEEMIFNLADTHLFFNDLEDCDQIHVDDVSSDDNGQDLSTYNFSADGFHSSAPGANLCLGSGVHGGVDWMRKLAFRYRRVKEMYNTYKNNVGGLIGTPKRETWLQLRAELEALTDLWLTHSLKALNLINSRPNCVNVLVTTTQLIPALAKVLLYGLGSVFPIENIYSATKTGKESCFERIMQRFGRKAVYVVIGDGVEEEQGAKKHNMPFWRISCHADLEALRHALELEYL
Target sequence (Q15475 whole entry, looked up): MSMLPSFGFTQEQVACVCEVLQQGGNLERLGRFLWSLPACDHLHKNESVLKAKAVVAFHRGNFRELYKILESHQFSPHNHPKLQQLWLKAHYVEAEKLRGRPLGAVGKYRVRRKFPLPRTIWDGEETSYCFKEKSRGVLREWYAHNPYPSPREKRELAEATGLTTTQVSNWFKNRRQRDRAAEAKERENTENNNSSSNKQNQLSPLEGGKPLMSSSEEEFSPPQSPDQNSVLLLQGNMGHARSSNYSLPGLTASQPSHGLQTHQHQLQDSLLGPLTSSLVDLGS
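AlphaScreen with GST-Six1 and His-Eya2 (5X mix: 250 nM and 500 nM), glutathione donor and nickel acceptor beads; buffer 50 mM Tris pH 8.0, 300 mM NaCl, 1 mM TCEP; 1 h at 37 C in the dark.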
Starred values were filed as active, the others as inactive; ? = inconclusive; . = no result shown; [ ] = another dose, or the depositor's remark. Unless noted, the call rests on the fitted dose curve; in most records, active means well fitted curve in the direction sought with a large enough effect; inconclusive means small, poorly fitted or top-dose-only effect, or another doubt; inactive means no such curve, though single readings can be large; an effect the other way counts as inactive or inconclusive.

SMILES | CtBP-E1A blk | Gal4-VP16 FLuc | p53 reactivation | RORgamma inh | Six1-Eya2 inh
Cc1[nH]n(-c2ccccc2)c(=O)c1Sc1ccc(Cl)cc1 | -1.7 | -11.1% | 25.4% | 31.2% | -6.7
Cc1nc(C(=O)NNC(=O)c2ccc(Cl)cc2)c(C(F)(F)F)o1 | -0.6 | ? | 7.6% | 11.2µM* | -1.1
CN(C)/C=C(\C#N)C(N)=C(C#N)C#N | 5.5 | -7.4% | 0.0% | -6.2% | ?
COC(=O)C1=C(C)NC(=S)NC1c1ccc(-c2cc(Cl)ccc2Cl)o1 (configuration not stated) | -8.4 | 4.47µM* | -1.7% | 3.98µM* | -12.2
O=C(Nc1ccc(F)c(Cl)c1)C1Cc2c(-c3ccc4c(c3)OCO4)ccnc2O1 (configuration not stated) | -5.0 | . | . | . | -11.8
COc1cccc(C(=O)/C=C/Nc2ccc(S(=O)(=O)Nc3cccc(C(C)=O)c3)cc2)c1 | -15.6 | 10µM* | -0.3% | 15.4% | -11.4
CC(C)(C)c1ccc(C(=O)N/C(N)=N/c2nc3ccccc3o2)cc1 | 6.2 | 0.4% | 1.6% | 1.0% | 3.6
C=CCn1cc(/C=N/Nc2nc3ccccc3[nH]2)c2ccccc21 | ? | 7.08µM* | 31.6µM* | 4.47µM* | -29.3
CN(C(=O)Cn1cccc1C1=NC(c2ccccc2)CO1)c1ccccc1 (configuration not stated) | -9.8 | -4.9% | -1.5% | 17.5% | -6.7
O=C(CSc1nncs1)Nc1nccs1 | -4.3 | . | 14.9% | . | 7.5
C/C(=N/NC(=O)c1cc(C2CC2)[nH]n1)c1cccs1 | 1.7 | 10µM* | -5.9% | 11.2µM* | 23.3
O=C(O)c1cc(-c2cc(C(=O)O)c3ccccc3n2)nc2ccccc12 | . | 1.0% | -1.6% | 2.1% | .
Cc1ccc([C@H]2C(C#N)=C(N)Oc3cc(C)oc(=O)c32)o1 | 0.0 | ? | 20.4% | -114.8% | -0.1
COc1ccc(C(OCCN2CCC[C@H](C(=O)O)C2)(c2ccc(OC)cc2)c2ccc(OC)cc2)cc1 | . | -9.9% | . | 26.1% | .
Cc1nn(-c2ccccc2)c(Cl)c1C(=O)Nc1nnc(C2CCCC2)s1 | -2.8 | ? | -2.9% | 7.94µM* | 0.0
CC(=O)c1c(C)[nH]c(C(=O)Nc2nc(-c3ccc(Cl)cc3)cs2)c1C | 12.7 | ? | -8.7% | ? | 5.0
Cc1ccc(NC(=O)C2=C(O)CCn3c2nc2ccccc23)cc1 | 8.3 | 5.62µM* | 2.7% | 4.47µM* | -8.7
CC1(C)C(=O)Nc2ccccc2N1C(=O)COC(=O)c1cccnc1Cl | 4.5 | . | 2.5% | . | -0.2
CCN(CC)S(=O)(=O)c1cccc(NC(=O)c2ccc(-n3nc(C)cc3C)cc2)c1 | -70.3* | -12.8% | -6.6% | ? | -5.8
COc1ccc(CC(N)c2csc(NC(=O)NCc3ccccc3)n2)cc1 (configuration not stated) | -21.5 | . | . | . | -23.1
COc1cc([N+](=O)[O-])cc(/C=N/NC(=O)CSc2ccccn2)c1O | -91.0* | 6.31µM* | 11.8% | 0.631µM* | -81.6*
C/C(=N/NC(=O)c1cnccn1)c1ccncc1 | -7.2 | 6.0% | 13.5% | 1.7% | -4.9
Cc1ccc(/C=C/C(=O)N2CC(=O)Nc3ccccc32)o1 | 0.3 | 15.8µM* | 29.0% | ? | -6.9
Cc1ccc(C(N)=S)c(C)c1 | 1.5 | ? | -4.1% | 20µM* | 5.9
Cc1cccc(CNc2cc(-c3cccnc3)ncn2)c1 | . | -1.5% | . | 38.5% | .
SMILES | CtBP-E1A blk | Gal4-VP16 FLuc | p53 reactivation | RORgamma inh | Six1-Eya2 inh
C=CCc1cccc(/C=N/NC(=O)CNc2cccc3ccccc23)c1O | -10.9 | 1.12µM* | -0.8% | 0.562µM* | -21.0
CC(OC(=O)COc1ccccc1[N+](=O)[O-])C(=O)Nc1ccc(N2CCOCC2)cc1 (configuration not stated) | -4.1 | 7.9% | 0.5% | -4.9% | -2.7
C/C(=N/O)c1ccc(Oc2cnccn2)cc1 | 2.7 | 3.0% | 3.7% | -4.9% | 9.0
O=C(O)CCC(=O)c1ccc2ccc3cccc4ccc1c2c34 | . | 10µM* | -11.4% | 11.2µM* | .
COc1ccc(CCNC(=S)NC(=O)c2cccc([N+](=O)[O-])c2)cc1OC | -12.8 | 15.8µM* | -7.6% | 12.6µM* | -16.7
COCC(=O)N1CCC2(CCCN(c3ccc(-c4ccccc4)cc3)C2)CC1 | . | 15.6% | . | 13.6% | .
CC1=NN(C(N)=S)C(=O)C1N=Nc1ccccc1 (configuration not stated) | . | 0.891µM* | 1.6% | 0.199µM* | 0.7
Cc1ccc(NC(=S)NCc2ccc3c(c2)cc(C)n3C)c(C)c1 | . | 12.6µM* | -1.3% | 1µM* | ?
CCCNC(=O)OC[C@H]1O[C@@H](CCO/N=C\[C@@H](NS(=O)(=O)c2ccc(C)cc2)[C@H](C)/C=C\CC(=O)OC)C=C[C@@H]1Oc1ccc(OC)cc1 | . | 4.1%[10 µM] | . | -3.2%[10 µM] | .
CCNc1nc(NCC)nc(N/N=C/c2ccc(Br)cc2)n1 | 0.9 | -16.3% | -3.8% | 17.8µM* | -14.5
CC(C)c1c(O)ccc2c1CC[C@H]1C(C)(C)CCC[C@]21C | -10.0 | . | . | . | -17.8
CCC(C)[C@H]1COCCS(=O)(=O)N1Cc1ccccc1 (some centres not stated) | 0.9 | 3.2% | 5.5% | -10.7% | 18.6
CCOC(=O)c1nnc(-c2ccccc2)nc1Sc1c(Cl)cccc1Cl | -3.6 | 17.8µM* | ? | -28.0% | 0.0
Cc1cccn2c(=O)c(C=O)c(Cl)nc12 | 1.4 | ? | -12.2% | 14.1µM* | -3.8
O=C1CC(Cc2ccc(Br)cc2)C(=O)N1c1ccccc1 (configuration not stated) | -21.4 | -5.0% | -5.3% | 11.3% | 4.7
COc1cccc(Cc2n[nH]c(=S)n2Cc2ccco2)c1 | -0.6 | -25.1% | 0.5% | 3.55µM* | -19.7
CC(C)c1ccc(-n2cccc2/C=C2/C(=N)N3C=CSC3=NC2=O)cc1 | -28.1 | 15.8µM* | 12.3% | 7.08µM* | -20.6
Cc1cc(C(=O)NC(=S)Nc2ccccc2N2CCCC2)ccc1[N+](=O)[O-] | -2.4 | 3.16µM* | 5.1% | 2.51µM* | -8.8
Cc1cc2n(n1)SC(Nc1cc(Cl)ccc1Cl)N2 (configuration not stated) | -0.3 | 0.562µM* | 16.4% | 0.501µM* | -2.8
CCCOc1ccc(CCC(=O)N/N=C/c2ccc([N+](=O)[O-])o2)cc1 | . | 6.2% | 2.6% | -3.0% | -2.7
CC(C)c1ccc(-c2noc(C3CCCN(C(=O)c4ccc(F)cc4F)C3)n2)cc1 (configuration not stated) | 5.9 | 8.91µM* | 23.2% | ? | 1.0
CCCCCc1ccc(OCCCC[n+]2ccc(C)cc2)c(CCCCC)c1 | -3.5 | 2.82µM* | -10.6% | 2µM* | -1.9
Cc1ccc(NC(=S)NCc2ccccc2)cc1[N+](=O)[O-] | -3.7 | ? | ? | ? | -7.8
O=C(c1ccc(=O)[nH]c1)N1CCN(S(=O)(=O)c2ccc3ccccc3c2)CC1 | -2.9 | . | -8.9% | . | 3.3
O=C(Nc1nc(-c2ccc(S(=O)(=O)N3CCCC3)cc2)cs1)c1ccco1 | -85.2* | -11.5% | 3.8% | ? | -68.7*
O=C1NC(c2ccc(Cl)cc2)=COc2ccccc21 | -8.1 | -2.2% | 1.3% | -15.0% | 8.9
COc1ccc(C(=O)Nc2nc(-c3ccccn3)cs2)cc1S(=O)(=O)N1CCOCC1 | . | . | -0.3% | . | -92.5*
COc1cccc(-c2csc(N3CCN(C(=S)NCC(C)C)CC3)n2)c1 | -4.4 | -0.3% | 5.4% | ? | -11.9
Cc1ccn2c(-c3csc(NCc4ccccc4)n3)c(C)nc2c1 | -21.8 | ? | 10.7% | 14.1µM* | -5.0
Cc1ccc(CNc2ccc3c(c2)ncn3C)cc1 | -3.4 | 5.9% | 20.3% | 8.1% | -2.5

Screens deposited in PubChem BioAssay by National Center for Advancing Translational Sciences (NCATS).
